Source: the supplement of paper PMC10849652
The full data set covers some 8,800 targets. This sample favours those with a hit. About 0.5% of all pairs of compound and target were hits. A number with no mark means an inactive call.

Legend:
Test in all cases: log2 fold change, soluble protein after heating vs DMSO (PISA); higher = thermal stabilisation; K562 lysate, 10 uM; active = over 0.2 and 3.5 SD of the protein, either way, in both replicates (recomputed)
[1] = compound: NC(=O)c1cnc(N[C@@H]2CCCC[C@@H]2N)nc1Nc1cccc(-n2nccn2)c1
Method in brief: (§1)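 The values are log-two fold changes in thermal stability compared with solvent controls and come from duplicates. They were obtained by TMTpro 16plex LC-MS/MS, with channel sums equalised, on the supernatant after 21,000xg for 90 min. That supernatant came from crude K562 extract at 1 mg/mL protein treated with 10 μM compound for 30 min, heated for 3 min across 48°C-58°C, pooled and brought to 0.5% NP-40 at 4°C.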

entospletinib = compound: c1cn2cc(-c3ccc4cn[nH]c4c3)nc(Nc3ccc(N4CCOCC4)cc3)c2n1 [entospletinib]
Method in brief: as §1

dasatinib = compound: Cc1nc(Nc2ncc(C(=O)Nc3c(C)cccc3Cl)s2)cc(N2CCN(CCO)CC2)n1 [dasatinib]
Method in brief: as §1

[2] = compound: Cn1cc(-c2ccc3c(c2)CCN3C(=O)Cc2cccc(C(F)(F)F)c2)c2c(N)ncnc21
Method in brief: as §1

quisinostat = compound: Cn1cc(CNCC2CCN(c3ncc(C(=O)NO)cn3)CC2)c2ccccc21 [quisinostat]
Method in brief: as §1

[3] = compound: NC(=O)Nc1cc(-c2cccc(F)c2)sc1C(=O)N[C@H]1CCCNC1
Method in brief: as §1

[4] = compound: NC1(c2ccc(-c3nc4ccn5c(=O)[nH]nc5c4cc3-c3ccccc3)cc2)CCC1
Method in brief: as §1

[5] = compound: NCC(=O)Nc1ccc(-n2nc(C(F)(F)F)cc2-c2ccc3c(ccc4ccccc43)c2)cc1
Method in brief: as §1

vorinostat = compound: O=C(CCCCCCC(=O)Nc1ccccc1)NO [vorinostat]
Method in brief: as §1

silmitasertib = compound: O=C(O)c1ccc2c(c1)nc(Nc1cccc(Cl)c1)c1ccncc12 [silmitasertib]
Method in brief: as §1

[6] = compound: O=C1NC(=O)C(c2cnc3ccccn23)=C1c1cn2c3c(cc(F)cc13)CN(C(=O)N1CCCCC1)CC2
Method in brief: as §1

nilotinib = compound: Cc1cn(-c2cc(NC(=O)c3ccc(C)c(Nc4nccc(-c5cccnc5)n4)c3)cc(C(F)(F)F)c2)cn1 [nilotinib]
Method in brief: as §1

[7] = compound: Cc1nc(Nc2n[nH]c3c2CN(C(=O)N[C@H](CN(C)C)c2ccccc2)C3(C)C)c2sccc2n1
Method in brief: as §1

[8] = compound: Cc1ncc(-c2ccnc(Nc3ccc(S(C)(=O)=O)cc3)n2)n1C(C)C
Method in brief: as §1

tipifarnib = compound: Cn1cncc1[C@@](N)(c1ccc(Cl)cc1)c1ccc2c(c1)c(-c1cccc(Cl)c1)cc(=O)n2C [tipifarnib]
Method in brief: as §1

Sequence of UniProt Q8N302 (Q8N302 whole entry, looked up): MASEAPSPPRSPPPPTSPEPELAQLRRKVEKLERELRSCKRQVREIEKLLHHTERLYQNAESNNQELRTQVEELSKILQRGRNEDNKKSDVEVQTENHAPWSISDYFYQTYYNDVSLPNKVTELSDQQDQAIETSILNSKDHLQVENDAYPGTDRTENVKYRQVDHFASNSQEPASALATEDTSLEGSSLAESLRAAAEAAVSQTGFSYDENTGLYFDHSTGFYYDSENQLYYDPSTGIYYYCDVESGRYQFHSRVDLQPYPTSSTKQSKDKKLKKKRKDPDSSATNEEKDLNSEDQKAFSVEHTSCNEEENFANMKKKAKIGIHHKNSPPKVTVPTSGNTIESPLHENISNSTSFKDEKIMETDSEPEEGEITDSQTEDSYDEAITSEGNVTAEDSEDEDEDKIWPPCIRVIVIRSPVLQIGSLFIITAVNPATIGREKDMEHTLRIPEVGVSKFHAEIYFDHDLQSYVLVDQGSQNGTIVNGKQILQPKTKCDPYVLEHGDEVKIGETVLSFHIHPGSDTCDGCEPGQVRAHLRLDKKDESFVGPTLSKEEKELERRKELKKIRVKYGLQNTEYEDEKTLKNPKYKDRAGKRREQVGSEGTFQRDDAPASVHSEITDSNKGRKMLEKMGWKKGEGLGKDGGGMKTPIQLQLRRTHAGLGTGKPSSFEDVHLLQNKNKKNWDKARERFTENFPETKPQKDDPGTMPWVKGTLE
Sequence of UniProt P78536 (P78536 whole entry, looked up): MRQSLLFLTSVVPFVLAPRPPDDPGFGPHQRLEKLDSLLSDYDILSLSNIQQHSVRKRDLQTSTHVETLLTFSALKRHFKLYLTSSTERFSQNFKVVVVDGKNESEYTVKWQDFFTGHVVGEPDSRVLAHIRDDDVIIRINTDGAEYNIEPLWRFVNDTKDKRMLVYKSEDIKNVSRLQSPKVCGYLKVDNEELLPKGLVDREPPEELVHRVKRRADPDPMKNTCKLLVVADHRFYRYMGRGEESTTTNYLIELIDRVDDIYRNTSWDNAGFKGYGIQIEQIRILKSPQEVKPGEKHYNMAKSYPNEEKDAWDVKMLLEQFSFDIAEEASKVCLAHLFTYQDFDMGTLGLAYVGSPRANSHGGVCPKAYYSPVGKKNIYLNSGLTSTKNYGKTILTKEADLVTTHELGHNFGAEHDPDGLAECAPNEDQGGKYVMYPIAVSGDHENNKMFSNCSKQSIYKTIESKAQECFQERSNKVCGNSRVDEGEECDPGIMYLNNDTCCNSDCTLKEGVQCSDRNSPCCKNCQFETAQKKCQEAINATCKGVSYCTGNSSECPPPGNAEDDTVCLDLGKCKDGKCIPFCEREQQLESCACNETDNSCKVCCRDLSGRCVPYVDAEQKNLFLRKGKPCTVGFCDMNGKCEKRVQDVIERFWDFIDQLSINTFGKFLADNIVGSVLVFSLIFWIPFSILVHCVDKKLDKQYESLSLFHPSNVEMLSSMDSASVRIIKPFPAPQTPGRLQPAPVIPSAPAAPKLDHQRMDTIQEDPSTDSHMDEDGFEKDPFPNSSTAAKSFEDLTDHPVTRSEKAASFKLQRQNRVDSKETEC
Sequence of UniProt Q04771 (Q04771 whole entry, looked up): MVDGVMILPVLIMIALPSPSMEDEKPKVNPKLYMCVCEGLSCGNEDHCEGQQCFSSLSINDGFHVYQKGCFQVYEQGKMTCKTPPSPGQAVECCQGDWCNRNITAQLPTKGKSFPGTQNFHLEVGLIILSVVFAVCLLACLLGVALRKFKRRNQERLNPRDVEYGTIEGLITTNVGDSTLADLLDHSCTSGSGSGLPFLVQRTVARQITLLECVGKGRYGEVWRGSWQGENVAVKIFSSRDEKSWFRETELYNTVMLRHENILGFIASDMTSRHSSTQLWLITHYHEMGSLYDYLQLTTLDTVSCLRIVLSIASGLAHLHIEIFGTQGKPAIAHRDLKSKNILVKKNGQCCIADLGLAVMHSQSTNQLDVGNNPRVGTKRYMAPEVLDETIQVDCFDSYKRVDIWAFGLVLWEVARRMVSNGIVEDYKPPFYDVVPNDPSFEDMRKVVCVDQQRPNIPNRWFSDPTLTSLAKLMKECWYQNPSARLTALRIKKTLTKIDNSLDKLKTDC
Sequence of UniProt Q13686 (Q13686 whole entry, looked up): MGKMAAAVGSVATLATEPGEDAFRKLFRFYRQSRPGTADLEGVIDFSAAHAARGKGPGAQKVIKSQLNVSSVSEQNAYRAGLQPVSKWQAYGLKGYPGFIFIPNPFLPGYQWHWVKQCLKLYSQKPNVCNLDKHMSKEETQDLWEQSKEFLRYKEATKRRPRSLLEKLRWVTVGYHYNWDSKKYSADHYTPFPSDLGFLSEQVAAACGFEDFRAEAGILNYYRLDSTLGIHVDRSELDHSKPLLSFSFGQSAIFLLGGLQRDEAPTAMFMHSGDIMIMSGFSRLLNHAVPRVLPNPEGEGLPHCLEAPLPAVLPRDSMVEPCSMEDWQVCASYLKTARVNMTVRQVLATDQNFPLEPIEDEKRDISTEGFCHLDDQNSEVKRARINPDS
Sequence of UniProt O14617 (O14617 whole entry, looked up): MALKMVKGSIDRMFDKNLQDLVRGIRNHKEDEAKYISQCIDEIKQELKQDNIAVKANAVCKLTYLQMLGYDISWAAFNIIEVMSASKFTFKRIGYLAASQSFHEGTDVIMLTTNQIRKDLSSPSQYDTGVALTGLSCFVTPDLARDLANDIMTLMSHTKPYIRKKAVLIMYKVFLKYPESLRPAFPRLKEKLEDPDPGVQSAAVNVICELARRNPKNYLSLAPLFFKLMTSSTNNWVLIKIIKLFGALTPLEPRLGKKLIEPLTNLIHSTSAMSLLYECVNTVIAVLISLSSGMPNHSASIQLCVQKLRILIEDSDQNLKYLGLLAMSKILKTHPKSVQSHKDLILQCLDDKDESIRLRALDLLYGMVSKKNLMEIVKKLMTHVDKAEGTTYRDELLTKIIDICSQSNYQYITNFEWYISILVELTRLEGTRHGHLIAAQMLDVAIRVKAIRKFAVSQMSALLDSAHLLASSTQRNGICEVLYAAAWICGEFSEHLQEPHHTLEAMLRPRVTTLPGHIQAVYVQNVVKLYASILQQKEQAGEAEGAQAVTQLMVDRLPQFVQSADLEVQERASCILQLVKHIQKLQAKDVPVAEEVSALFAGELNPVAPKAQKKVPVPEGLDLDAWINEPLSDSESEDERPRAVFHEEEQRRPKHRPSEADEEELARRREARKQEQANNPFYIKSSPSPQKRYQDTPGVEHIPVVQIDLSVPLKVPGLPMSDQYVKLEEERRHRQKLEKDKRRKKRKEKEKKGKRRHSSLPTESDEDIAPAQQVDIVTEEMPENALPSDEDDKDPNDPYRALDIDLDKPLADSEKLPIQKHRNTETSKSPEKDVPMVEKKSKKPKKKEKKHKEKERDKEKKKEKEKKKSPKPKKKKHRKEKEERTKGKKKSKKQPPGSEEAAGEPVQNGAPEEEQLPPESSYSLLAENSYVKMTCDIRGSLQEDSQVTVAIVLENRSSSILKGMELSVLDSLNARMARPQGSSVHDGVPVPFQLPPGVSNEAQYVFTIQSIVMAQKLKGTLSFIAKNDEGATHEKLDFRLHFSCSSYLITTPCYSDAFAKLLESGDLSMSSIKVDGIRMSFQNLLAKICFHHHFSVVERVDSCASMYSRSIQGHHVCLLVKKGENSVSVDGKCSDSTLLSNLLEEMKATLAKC
Sequence of UniProt P00519 (P00519 whole entry, looked up): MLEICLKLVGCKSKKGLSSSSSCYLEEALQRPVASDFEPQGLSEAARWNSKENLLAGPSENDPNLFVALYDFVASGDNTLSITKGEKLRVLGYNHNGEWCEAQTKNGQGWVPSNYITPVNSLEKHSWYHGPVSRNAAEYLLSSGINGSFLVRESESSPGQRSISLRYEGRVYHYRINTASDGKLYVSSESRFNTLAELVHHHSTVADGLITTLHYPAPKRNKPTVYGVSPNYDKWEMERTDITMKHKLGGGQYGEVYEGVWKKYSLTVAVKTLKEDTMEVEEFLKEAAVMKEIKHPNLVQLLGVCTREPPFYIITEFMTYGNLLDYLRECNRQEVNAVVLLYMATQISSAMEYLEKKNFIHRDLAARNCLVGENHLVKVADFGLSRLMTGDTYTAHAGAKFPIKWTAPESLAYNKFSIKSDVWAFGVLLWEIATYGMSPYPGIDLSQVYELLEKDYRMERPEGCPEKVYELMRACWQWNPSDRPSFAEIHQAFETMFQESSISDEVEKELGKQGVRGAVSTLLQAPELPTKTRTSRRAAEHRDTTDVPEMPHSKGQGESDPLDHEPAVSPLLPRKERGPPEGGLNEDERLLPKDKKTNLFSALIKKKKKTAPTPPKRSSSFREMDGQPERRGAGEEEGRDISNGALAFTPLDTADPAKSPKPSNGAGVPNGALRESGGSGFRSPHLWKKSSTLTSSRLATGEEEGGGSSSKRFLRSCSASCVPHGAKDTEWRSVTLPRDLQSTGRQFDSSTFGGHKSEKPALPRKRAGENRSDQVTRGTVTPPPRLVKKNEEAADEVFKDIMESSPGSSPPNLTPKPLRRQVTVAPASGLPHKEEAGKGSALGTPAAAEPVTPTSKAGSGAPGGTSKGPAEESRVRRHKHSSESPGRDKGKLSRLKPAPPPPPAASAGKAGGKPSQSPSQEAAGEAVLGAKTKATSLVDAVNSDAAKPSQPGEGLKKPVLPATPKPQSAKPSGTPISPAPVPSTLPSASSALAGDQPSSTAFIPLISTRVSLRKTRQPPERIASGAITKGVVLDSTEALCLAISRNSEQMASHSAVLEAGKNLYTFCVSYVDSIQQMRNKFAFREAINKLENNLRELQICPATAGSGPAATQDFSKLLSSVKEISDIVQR
Sequence of UniProt Q9BQI0 (Q9BQI0 whole entry, looked up): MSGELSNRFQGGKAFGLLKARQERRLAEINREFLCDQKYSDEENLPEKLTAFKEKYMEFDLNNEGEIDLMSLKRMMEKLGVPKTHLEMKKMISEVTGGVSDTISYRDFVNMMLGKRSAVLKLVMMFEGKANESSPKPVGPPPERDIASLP
Sequence of UniProt P14621 (P14621 whole entry, looked up): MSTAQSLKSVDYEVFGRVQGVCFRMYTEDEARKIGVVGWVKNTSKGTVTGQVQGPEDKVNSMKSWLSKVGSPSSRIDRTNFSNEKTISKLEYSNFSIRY

Row | Target | log2 fold change [1] | log2 fold change (entospletinib) | log2 fold change (dasatinib) | log2 fold change [2] | log2 fold change (quisinostat) | log2 fold change [3] | log2 fold change [4] | log2 fold change [5] | log2 fold change (vorinostat) | log2 fold change (silmitasertib) | log2 fold change [6] | log2 fold change (nilotinib) | log2 fold change [7] | log2 fold change [8] | log2 fold change (tipifarnib)
1 | ACTG1 (UniProt K7EM38) | 0.171 | -0.453 |  |  |  |  |  |  |  |  |  |  |  |  | 
2 | ALG3 (UniProt Q92685) | 0.092 | -0.01 | -0.049 | 0.068 | 0.077 | -0.017 | -0.036 | -0.107 | 0.461 (active) | 0.285 | -0.157 |  |  |  | 
3 | ABI1 isoform 6 (UniProt Q8IZP0) | 0.113 | -0.115 |  |  |  |  |  |  |  |  |  |  |  |  | 
4 | ACVR1 (UniProt Q04771) |  |  | 0.258 | -0.046 |  |  |  |  |  |  |  | -0.11 | 0.013 | 0.476 | -0.309
5 | ARMCX5 (UniProt Q6P1M9) | 0.02 | 0.088 | -0.039 | -0.07 |  |  | -0.027 | -0.233 | 0.102 | 0.013 |  | 0.035 | 0.009 | 0.037 | -0.023
6 | ALDH18A1 isoform 2 (UniProt P54886) |  |  | 0.089 | 0.181 | 0.397 | -0.093 |  | 0.097 |  |  | 0.204 |  |  |  | 
7 | ALKBH1 (UniProt Q13686) |  | -0.052 | -0.249 | 0.007 |  |  | 0.116 | -0.089 | -0.284 (active) | 0.135 |  | -0.087 | -0.026 | -0.052 | 0.137
8 | ACLY isoform 2 (UniProt P53396) | -0.062 | -0.047 |  |  | 0.162 | -0.027 |  | 0.091 |  |  | -0.061 | 0.08 | 0.038 | 0.191 | 0.02
9 | AGGF1 (UniProt Q8N302) | 0.075 | -0.015 |  |  | -0.041 | -0.007 | 0.024 | 0.135 | 0.059 | -0.06 | 0 | 0.02 | 0.055 | 0.087 | -0.06
10 | ACAT1, A0A5F9ZHJ0 |  |  |  |  |  |  |  |  |  |  |  | -0.176 | 0.063 | 0.024 | 0.07
11 | ALDH3A1 (UniProt P30838) | 0.055 |  | 1.35 (active) | -0.024 | -0.381 | -0.065 | -0.018 |  | 0.145 | -0.113 | 0.023 |  |  |  | 
12 | ABL1 isoform 2 (UniProt P00519) | 0.022 | -0.008 |  | -0.002 | -0.074 | 0.08 | -0.009 | -0.003 | -0.328 (active) | -0.019 | -0.042 |  | 0.006 | 0.019 | -0.074
13 | ANKRD40 (UniProt Q6AI12) |  | -0.057 | 0.197 | -0.064 | -0.161 | -0.001 | -0.119 | 0.914 (active) | -0.217 | -0.088 | 0.007 | -0.04 | -0.115 | 0.071 | 0.137
14 | ABHD13 (UniProt Q7L211) | 0.037 | -0.12 | -0.177 | 0.21 | 0.121 | -0.029 |  | 0.023 |  |  | 0.027 | 0.152 | -0.186 | -0.069 | -0.233
15 | ARL13B (UniProt Q3SXY8) | 0.131 |  | 0 | -0.012 | -0.313 | 0.095 | 0.013 | 0.01 | -0.186 | -0.024 | -0.064 |  |  |  | 
16 | AP3D1 isoform 2 (UniProt O14617) | 0.034 |  |  |  |  |  | -0.121 | 0.179 | -0.738 (active) | 0.02 |  | -0.287 | 0.035 | 0.376 | -0.132
17 | ALG13 isoform 2 (UniProt Q9NP73) |  |  |  |  |  |  |  |  |  |  |  | 0.142 | -0.082 | -0.066 | 0.371
18 | AMDHD2 (UniProt Q9Y303) |  |  |  |  | -0.001 | 0.048 |  | -0.092 |  |  | 0.042 |  |  |  | 
19 | AIF1L (UniProt Q9BQI0) | -0.012 | 0.116 | 0.118 | -0.058 | -0.075 | -0.112 | 0.016 |  | -0.048 | 0.083 | 0.022 | -0.263 | -0.176 | 0.142 | 0.123
20 | ACYP2 (UniProt P14621) | -0.026 |  |  |  | -0.047 | -0.009 | 0.019 | 0.066 | 0.147 | -0.081 | 0.012 | -0.008 | -0.079 | 0.097 | 0.009
21 | AP5B1 (UniProt Q2VPB7) | -0.023 | 0.022 | 0.065 | -0.072 | -0.027 | 0.324 (active) | -0.036 |  | -0.062 | 0.044 | -0.094 | 0.001 | -0.033 | -0.053 | -0.087
22 | ANP32E isoform 3 (UniProt Q9BTT0) |  | -0.095 |  |  |  |  |  | 0.135 |  |  |  |  |  |  | 
23 | ADAM17 (UniProt P78536) |  | 0.014 | -0.032 | 0.054 | 0.01 | 0.002 | -0.012 | 0.014 | 0.089 | -0.006 | 0.042 | -0.093 | -0.151 | 0.021 | 0.039
